Screening results from PubChem BioAssay.
PMK inhibit: S. pneumoniae PMK inhibition. hit rate 0.49% among 65,000. inhibition, % at 10 µM. purified PMK, PK/LDH-coupled NADH absorbance 340 nm;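 active = top-ranked compounds by inhibition in the single 10 µM screen, taking a fixed number of the strongest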
MK inhibit: blocks S. pneumoniae mevalonate kinase | purified MK, PK/LDH-coupled NADH absorbance 340 nm | inhibition, % at 10 µM | hit rate 0.48% among 65,000;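 active = ranked among the strongest by inhibition in the single 10 µM screen, a fixed top-ranked set picked for dose follow-up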
Spn DPM-DC inh: blocks S. pneumoniae diphosphomevalonate decarboxylase; purified DPM-DC, PK/LDH coupled NADH fluorescence; calls only at 10 µM; hit rate 0.49% among 65,000;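 active = the 320 compounds with the highest percent inhibition in the single-dose primary screen, excluding strongly autofluorescent ones, cut at about 32% in these data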;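 also: kinetic rate of NADH fluorescence loss reporting ADP formed by the decarboxylase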
Abs 340nm: absorbance at 340 nm; compound absorbance at 340 nm, fold over control; 65,000 tested, under 10 active; fold change at 10 µM;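 active = at 10 µM dose, initial 340 nm absorbance at least 2 fold that of control wells; inactive = change under 2 fold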;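 also: initial absorbance extrapolated from kinetic A340 decline of NADH oxidation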
Autofluor 339: intrinsic fluorescence of library compounds, ex339/em460 – biochemical, MLSMR library, data from DPM-DC assay, artefact control, profiling panel; compound autofluorescence, ex339/em460 nm, NADH buffer; stronger effect = higher value; 1 = no-compound wells, NADH background; fluorescence fold increase at 10 µM; hit rate 5.5% among 65,000; AID 709;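 active = at 10 µM, mean starting fluorescence two-fold or more over control wells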;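 also: signal is the first read of a kinetic run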
NADH enzymes: inhibition of NAD/NADH coupling enzymes, library profiling; coupled PK/LDH NADH assays, four targets; IC50, µM (highest dose often 10 µM); hit rate 0.02% among 65,000; AID 774;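 active = single-dose screening hits from any of four coupled enzyme assays that gave an IC50 when retested across doses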;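 also: the DPM-DC format reads NADH fluorescence rather than 340 nm absorbance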
Of the large screens only hits and unclear results are named; the others gave an inactive call. This is a sample that favours compounds with a hit; in the whole collection about 6.8% have one here.

O=C(CCC1CCCC1)Nc1ccc(Br)cn1	none
NC(=O)c1cnn2c(C(F)(F)F)cc(-c3ccc(F)cc3)nc12	Autofluor 339 2.06
C/C=C(\C)c1nnc(NC(=O)c2ccco2)s1	none
Cc1ccc(OCC(=O)O)c(-n2nc3ccccc3n2)c1	none
COc1ccc(Cl)cc1S(=O)(=O)N1CCN(C(=O)c2ccco2)CC1	none
CCNc1nc(OC)nc(SCC(N)=O)n1	none
CC1(C)CC(=O)C=C(Nc2cccc(O)c2)C1	none
